Results filed as inconclusive are left out. A call without a number means that no potency is given here. A structure can be active in one record and inactive in another. The source made the active and inactive calls. Unless noted, calls follow the shape of the dose curve; as a rule, active = well fitted curve in the direction sought with a large enough effect; inconclusive = small, poorly fitted or top-dose-only effect, or another doubt; inactive = no such curve, though single readings can be large; an effect the other way counts as inactive or inconclusive.
What was measured:
[1] = Quantitative high throughput screen for delayed death inhibitors of the malarial parasite plastid, 48 hour incubation (AID 488752); also: nearly all actives have a fitted effect of over 65% in size; also: potency is read from the fitted curve at half-maximal effect
In short: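 Luciferase-expressing P. falciparum in RBCs, 2% Hct, 0.1% parasitemia final; RPMI 1640 + 0.5% Albumax; 48 h, 37 C, 5% CO2; luminescence readout, signal drop = growth inhibition.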

[2] = target: Thioredoxin reductase 1, cytoplasmic (Rattus norvegicus) (UniProt O89049); test: qHTS Assay for Substrates of Mammalian Selenoprotein Thioredoxin Reductase 1 (TrxR1) (AID 488772);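 also: series mostly up to about 57 µM; a drop in NADPH fluorescence below the no-compound background marks a TrxR1 substrate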
In short: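 In this dual-purpose format, potential substrates are identified from the first fluorescence read after selenite addition, not from the 8-minute delta. Rat enzyme is preincubated with NADPH and then with compound at ~22 deg C.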

[3] = target: Thioredoxin reductase 1, cytoplasmic (Rattus norvegicus) (UniProt O89049); test: qHTS Assay for Inhibitors of Mammalian Selenoprotein Thioredoxin Reductase 1 (TrxR1) (AID 488773); conditions: Potency: inhibition; also: nearly all actives have a fitted effect of over 40% in size; also: potency is read from the fitted curve at half-maximal effect
In short: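 Inhibition is scored from the loss of NADPH fluorescence between first and last reads of an 8-min kinetic run. Selenite (400 uM) was the substrate, added after 15 min compound preincubation at room temperature.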

[4] = target: Chromobox protein homolog 1 (Homo sapiens) (UniProt P83916); test: qHTS Validation Assay for Inhibitors of HP1-beta Chromodomain Interactions with Methylated Histone Tails (AID 488953); also: nearly all actives have a fitted effect of over 50% in size; also: potency is read from the fitted curve at half-maximal effect
Sequence of Chromobox protein homolog 1 (Homo sapiens) (P83916 whole entry, looked up): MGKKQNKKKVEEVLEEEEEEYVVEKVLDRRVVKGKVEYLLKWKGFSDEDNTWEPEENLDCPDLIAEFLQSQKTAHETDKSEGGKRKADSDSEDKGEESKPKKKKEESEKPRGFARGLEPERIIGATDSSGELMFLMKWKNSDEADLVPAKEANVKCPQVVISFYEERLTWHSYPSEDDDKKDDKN
In short: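 AlphaScreen proximity readout: streptavidin donor and Ni-chelate acceptor beads, 10 ug/mL final, 30 min dark, RT. Complex of 50 nM HP1-beta and 50 nM b-H3(1-18)K9me3 formed 30 min, then compound-treated 30 min; PBS pH 7.4/0.01% Tween-20.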

[5] = target: Methanococcus maripaludis chaperonin (MmCpn) (UniProt Q6LX38); test: High-Throughput Screening for Modulators of Cytosolic Chaperonin Activity: MmCpn Primary Screen (AID 488978);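 also: 50 nM MmCpn enzyme hydrolysing 30 µM ATP at 37 °C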
Sequence of Methanococcus maripaludis chaperonin (MmCpn) (Q6LX38 1-543): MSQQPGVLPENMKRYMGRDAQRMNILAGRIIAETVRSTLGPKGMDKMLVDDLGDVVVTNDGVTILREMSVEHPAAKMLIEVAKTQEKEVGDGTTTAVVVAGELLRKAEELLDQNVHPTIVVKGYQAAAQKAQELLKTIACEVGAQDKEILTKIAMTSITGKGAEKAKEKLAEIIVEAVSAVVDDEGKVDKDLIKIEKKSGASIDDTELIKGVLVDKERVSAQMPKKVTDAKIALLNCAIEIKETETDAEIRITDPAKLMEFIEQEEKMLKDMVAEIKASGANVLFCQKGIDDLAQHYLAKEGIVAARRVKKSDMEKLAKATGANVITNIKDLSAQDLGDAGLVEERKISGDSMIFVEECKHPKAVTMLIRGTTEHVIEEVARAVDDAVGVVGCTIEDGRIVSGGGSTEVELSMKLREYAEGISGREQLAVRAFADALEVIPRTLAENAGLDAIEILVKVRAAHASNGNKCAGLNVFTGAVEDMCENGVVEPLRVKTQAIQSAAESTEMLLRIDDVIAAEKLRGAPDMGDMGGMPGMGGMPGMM
In short: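 ATPase activity of 50 nM MmCpn was assayed with 30 uM ATP, 10 minutes at 37C, after a 5 min compound preincubation at room temperature. ADP production was read as HTRF emission at 590 and 665 nm.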

[6] = target: Transient receptor potential cation channel subfamily V member 1 (Homo sapiens) (UniProt Q8NER1); test: HTS Assay for Compounds that Act as Enhancers of the Vanilloid Receptor 1 (AID 488979)
Sequence of Transient receptor potential cation channel subfamily V member 1 (Homo sapiens) (Q8NER1 whole entry, looked up): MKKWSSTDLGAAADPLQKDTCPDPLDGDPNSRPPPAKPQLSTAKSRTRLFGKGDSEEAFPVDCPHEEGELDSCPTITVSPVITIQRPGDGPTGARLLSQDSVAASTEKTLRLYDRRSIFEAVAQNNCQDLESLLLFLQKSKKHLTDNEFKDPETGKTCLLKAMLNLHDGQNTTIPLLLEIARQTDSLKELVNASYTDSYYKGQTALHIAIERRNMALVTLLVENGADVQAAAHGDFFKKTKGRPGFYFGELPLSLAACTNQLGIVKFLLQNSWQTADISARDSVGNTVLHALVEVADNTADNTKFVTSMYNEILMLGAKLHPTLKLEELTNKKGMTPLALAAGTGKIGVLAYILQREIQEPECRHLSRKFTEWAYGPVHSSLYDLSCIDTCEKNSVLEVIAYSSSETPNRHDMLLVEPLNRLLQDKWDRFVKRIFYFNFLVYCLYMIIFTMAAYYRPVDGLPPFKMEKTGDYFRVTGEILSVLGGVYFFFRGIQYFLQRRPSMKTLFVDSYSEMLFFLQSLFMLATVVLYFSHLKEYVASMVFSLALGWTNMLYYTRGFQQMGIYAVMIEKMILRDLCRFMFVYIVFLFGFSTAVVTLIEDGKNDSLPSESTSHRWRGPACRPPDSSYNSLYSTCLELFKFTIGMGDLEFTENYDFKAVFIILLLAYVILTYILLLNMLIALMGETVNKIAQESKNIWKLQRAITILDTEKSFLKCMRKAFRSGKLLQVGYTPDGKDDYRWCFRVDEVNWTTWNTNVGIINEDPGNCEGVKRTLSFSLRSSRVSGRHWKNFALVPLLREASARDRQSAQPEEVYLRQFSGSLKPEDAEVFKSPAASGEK
In short: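 TRPV1 cells loaded with Fluo-8 calcium dye; compound added and Ca2+ signal (ex 480/em 520 nm) followed 3 min, then capsaicin at EC20 added and read 2 more min to detect enhancement.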

[7] = target: Thyrotropin receptor (Homo sapiens) (UniProt P16473); test: qHTS Assay for Antagonists of the Thyroid Stimulating Hormone Receptor (AID 488980); also: series mostly up to about 58 µM
Sequence of Thyrotropin receptor (Homo sapiens) (P16473 whole entry, looked up): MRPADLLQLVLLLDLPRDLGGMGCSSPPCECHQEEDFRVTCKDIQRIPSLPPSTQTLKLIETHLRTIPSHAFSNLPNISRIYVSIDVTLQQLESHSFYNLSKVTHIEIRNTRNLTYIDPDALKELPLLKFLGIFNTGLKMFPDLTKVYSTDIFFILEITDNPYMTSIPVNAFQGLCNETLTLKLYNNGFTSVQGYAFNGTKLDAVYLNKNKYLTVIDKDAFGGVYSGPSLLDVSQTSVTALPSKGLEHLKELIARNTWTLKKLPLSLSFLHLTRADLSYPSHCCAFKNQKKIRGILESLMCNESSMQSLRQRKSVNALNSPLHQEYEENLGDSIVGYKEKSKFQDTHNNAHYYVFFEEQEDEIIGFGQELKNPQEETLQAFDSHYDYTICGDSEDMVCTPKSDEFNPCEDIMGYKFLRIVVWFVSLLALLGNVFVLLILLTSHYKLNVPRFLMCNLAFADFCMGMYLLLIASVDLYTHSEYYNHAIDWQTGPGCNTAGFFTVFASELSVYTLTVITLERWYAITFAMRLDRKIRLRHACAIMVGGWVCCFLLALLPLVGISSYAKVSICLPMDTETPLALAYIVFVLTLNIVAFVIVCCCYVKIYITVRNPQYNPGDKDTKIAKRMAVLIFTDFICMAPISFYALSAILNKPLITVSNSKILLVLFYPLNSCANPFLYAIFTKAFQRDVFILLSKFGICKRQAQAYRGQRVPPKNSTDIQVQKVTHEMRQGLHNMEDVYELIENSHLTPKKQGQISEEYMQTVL
In short: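 Inhibition of cAMP raised by EC80 TSH (4 nM final) was read by HTRF, with lysate cAMP competing against cAMP-d2 for cryptate antibody after 30 min at room temperature. The cells were transfected HEK293 held in phosphodiesterase inhibitor RO 20-1724 at 70 uM.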

[8] = target: D(1A) dopamine receptor (Homo sapiens) (UniProt P21728); test: HTS Assay for Allosteric Agonists of the Human D1 Dopamine Receptor: Primary Screen for Potentiators (AID 488982)
In short: (§1)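 Tetracycline-induced HEK293 Trex D1 cells with forced coupling to calcium, loaded with no-wash calcium dye; kinetic fluorescence read 180 s after compound addition for agonism, then a further 180 s after an EC20 dopamine challenge for potentiation.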

[9] = target: D(1A) dopamine receptor (Homo sapiens) (UniProt P21728); test: HTS Assay for Allosteric Agonists of the Human D1 Dopamine Receptor: Primary Screen for Antagonists (AID 488983);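 also: calcium flux response to an EC80 dopamine challenge measured with no-wash dye; nearly all actives have a fitted effect of over 65% in size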; also: potency is read from the fitted curve at half-maximal effect
In short: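 Calcium flux readout, no-wash dye, inducible HEK293 T-REx D1 line (force-coupled). Compound added after 10 s baseline, 180 s kinetic read; then dopamine at EC80, further 180 s read.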

[10] = target: ATP-dependent 6-phosphofructokinase (Trypanosoma brucei brucei) (UniProt O15648); test: qHTS Assay to Find Inhibitors of T. brucei phosphofructokinase: hit validation (AID 492961);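 also: luminescence reports ADP formed as PFK phosphorylates fructose-6-phosphate with ATP; series mostly up to about 51 µM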
In short: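 Compounds titrated; %activity normalized to 0x and 1x enzyme controls, curve-fitted. Readout: ADP-Glo luminescence after 45 min room-temperature reaction of 1.25 nM PFK, 0.1 mM ATP, 0.5 mM F6P, pH 8.0.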

[11] = Validation screen for small molecules that induce genotoxicity in human embryonic kidney (HEK293T) cells expressing luciferase-tagged ELG1 (AID 493106); also: potency is read from the fitted curve at half-maximal effect
In short: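 qHTS format; 2,000 HEK293T ELG1-luc cells/well; 23 nL compound via pin tool; 16 hr, 37 °C/5% CO2; ONE-Glo, 30 min RT; luminescence read.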

[12] = target: Thyrotropin-releasing hormone receptor (Homo sapiens) (UniProt P34981); test: qHTS for Small Molecule Agonists and Allosteric Enhancers of Human TRH Receptor: Validation Screen for Agonists (AID 493127;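 active = calcium activation more than 3 SD above the typical response in the agonist read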;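 also: intracellular calcium rise by fluo-8 fluorescence before TRH EC20 addition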); conditions: TRH receptor agonist cell assay; at 2 µM; stronger effect = higher value
In short: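 Read-out: intracellular calcium release measured kinetically by FDSS (fluo-8, ex 480/em 530 nm), 1 reading/s after a 10-cycle baseline. TRHR cells, 2000/well, cultured 18 h at 33.5C, dye-loaded at room temp. Compound-evoked positive calcium signal flags agonists.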

[13] = Nrf2 qHTS screen for inhibitors: Validation (AID 493153; active = well fitted inhibition curve with a large enough effect in the main read-out, with a control signal flat, not every such curve was filed as active); conditions: Potency: luciferase luminescence; viability change: measured here: cytotoxicity max response
In short: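 Concentration-response test in A549 ARE_Fluc reporter cells (5% FBS OPTI-MEM), compound exposure 18-24 h at 37°C, 5% CO2. Cell viability measured first by CellTiter-Fluor fluorescence; ARE-driven luciferase luminescence then measured as Nrf2 activity.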

[14] = qHTS for Inhibitors of Cell Surface uPA Generation: Validation Assay (AID 493164);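 also: RAW 264.7 macrophage cells exposed to compound for 18 h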
In short: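 Compounds are titrated over seven points (2.45 nM–38.3 uM final) onto pre-plated RAW 264.7 cells and incubated for 18 h. Retained intracellular ATP, measured with ATP-Lite, indicates blocked lethal factor entry.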

[15] = target: Galactokinase (Homo sapiens) (UniProt P51570); test: qHTS Validation Assay for Inhibitors of Human Galactokinase (GALK) (AID 493189)
In short: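 Inhibition was measured as remaining ATP, detected by luciferase luminescence after a 1 h room-temperature reaction. Final conditions: 5 nM GALK, 100 uM galactose, 35 uM ATP, pH 8.0 HEPES buffer.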

[16] = target: M-phase phosphoprotein 8 (Homo sapiens) (UniProt Q99549); test: qHTS Validation Assay for Inhibitors for MPP8 Chromodomain Interactions with Methylated Histone Tails (AID 488949); also: nearly all actives have a fitted effect of over 55% in size; also: potency is read from the fitted curve at half-maximal effect
Sequence of M-phase phosphoprotein 8 (Homo sapiens) (Q99549 whole entry, looked up): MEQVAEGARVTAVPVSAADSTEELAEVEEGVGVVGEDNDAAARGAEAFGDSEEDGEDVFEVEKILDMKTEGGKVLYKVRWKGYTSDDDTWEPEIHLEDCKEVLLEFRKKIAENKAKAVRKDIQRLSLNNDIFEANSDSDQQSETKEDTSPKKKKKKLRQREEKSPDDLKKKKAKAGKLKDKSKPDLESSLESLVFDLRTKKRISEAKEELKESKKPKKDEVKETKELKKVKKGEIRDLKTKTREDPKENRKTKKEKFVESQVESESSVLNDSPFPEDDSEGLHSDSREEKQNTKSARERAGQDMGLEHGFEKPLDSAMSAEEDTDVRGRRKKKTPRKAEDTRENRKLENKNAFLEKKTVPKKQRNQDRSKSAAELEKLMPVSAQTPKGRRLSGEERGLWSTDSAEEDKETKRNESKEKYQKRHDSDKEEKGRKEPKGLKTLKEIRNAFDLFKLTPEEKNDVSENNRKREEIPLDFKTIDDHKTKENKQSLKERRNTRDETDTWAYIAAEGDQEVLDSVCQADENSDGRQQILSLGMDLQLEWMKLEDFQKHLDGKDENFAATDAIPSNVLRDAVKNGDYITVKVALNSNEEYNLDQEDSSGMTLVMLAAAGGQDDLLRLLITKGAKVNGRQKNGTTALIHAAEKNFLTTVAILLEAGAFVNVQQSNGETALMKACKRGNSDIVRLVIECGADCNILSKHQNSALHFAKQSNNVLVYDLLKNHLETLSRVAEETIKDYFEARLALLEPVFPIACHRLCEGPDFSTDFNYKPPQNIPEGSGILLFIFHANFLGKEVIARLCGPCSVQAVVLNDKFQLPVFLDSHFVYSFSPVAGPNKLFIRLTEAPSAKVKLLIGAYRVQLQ
In short: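 AlphaScreen proximity signal from streptavidin donor and Ni-chelate acceptor beads (10 ug/mL each) reported binding of MPP8 to trimethyl-K9 H3(1-18) peptide, both at 50 nM. The complex formed 30 min before a 30 min compound exposure at room temperature, in PBS pH 7.4.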

[17] = target: D(1A) dopamine receptor (Homo sapiens) (UniProt P21728); test: HTS Assay for Allosteric Agonists of the Human D1 Dopamine Receptor: Primary Screen for Agonists (AID 488981); also: potency is read from the fitted curve at half-maximal effect
In short: as §1

[18] = target: ATPase family AAA domain-containing protein 5 (Homo sapiens) (UniProt Q96QE3); test: Validation screen for small molecules that inhibit ELG1-dependent DNA repair in human embryonic kidney (HEK293T) cells expressing luciferase-tagged ELG1 (AID 493107); also: nearly all actives have a fitted effect of over 70% in size; also: potency is read from the fitted curve at half-maximal effect
Sequence of ATPase family AAA domain-containing protein 5 (Homo sapiens) (Q96QE3 whole entry, looked up, the tested form may be a part): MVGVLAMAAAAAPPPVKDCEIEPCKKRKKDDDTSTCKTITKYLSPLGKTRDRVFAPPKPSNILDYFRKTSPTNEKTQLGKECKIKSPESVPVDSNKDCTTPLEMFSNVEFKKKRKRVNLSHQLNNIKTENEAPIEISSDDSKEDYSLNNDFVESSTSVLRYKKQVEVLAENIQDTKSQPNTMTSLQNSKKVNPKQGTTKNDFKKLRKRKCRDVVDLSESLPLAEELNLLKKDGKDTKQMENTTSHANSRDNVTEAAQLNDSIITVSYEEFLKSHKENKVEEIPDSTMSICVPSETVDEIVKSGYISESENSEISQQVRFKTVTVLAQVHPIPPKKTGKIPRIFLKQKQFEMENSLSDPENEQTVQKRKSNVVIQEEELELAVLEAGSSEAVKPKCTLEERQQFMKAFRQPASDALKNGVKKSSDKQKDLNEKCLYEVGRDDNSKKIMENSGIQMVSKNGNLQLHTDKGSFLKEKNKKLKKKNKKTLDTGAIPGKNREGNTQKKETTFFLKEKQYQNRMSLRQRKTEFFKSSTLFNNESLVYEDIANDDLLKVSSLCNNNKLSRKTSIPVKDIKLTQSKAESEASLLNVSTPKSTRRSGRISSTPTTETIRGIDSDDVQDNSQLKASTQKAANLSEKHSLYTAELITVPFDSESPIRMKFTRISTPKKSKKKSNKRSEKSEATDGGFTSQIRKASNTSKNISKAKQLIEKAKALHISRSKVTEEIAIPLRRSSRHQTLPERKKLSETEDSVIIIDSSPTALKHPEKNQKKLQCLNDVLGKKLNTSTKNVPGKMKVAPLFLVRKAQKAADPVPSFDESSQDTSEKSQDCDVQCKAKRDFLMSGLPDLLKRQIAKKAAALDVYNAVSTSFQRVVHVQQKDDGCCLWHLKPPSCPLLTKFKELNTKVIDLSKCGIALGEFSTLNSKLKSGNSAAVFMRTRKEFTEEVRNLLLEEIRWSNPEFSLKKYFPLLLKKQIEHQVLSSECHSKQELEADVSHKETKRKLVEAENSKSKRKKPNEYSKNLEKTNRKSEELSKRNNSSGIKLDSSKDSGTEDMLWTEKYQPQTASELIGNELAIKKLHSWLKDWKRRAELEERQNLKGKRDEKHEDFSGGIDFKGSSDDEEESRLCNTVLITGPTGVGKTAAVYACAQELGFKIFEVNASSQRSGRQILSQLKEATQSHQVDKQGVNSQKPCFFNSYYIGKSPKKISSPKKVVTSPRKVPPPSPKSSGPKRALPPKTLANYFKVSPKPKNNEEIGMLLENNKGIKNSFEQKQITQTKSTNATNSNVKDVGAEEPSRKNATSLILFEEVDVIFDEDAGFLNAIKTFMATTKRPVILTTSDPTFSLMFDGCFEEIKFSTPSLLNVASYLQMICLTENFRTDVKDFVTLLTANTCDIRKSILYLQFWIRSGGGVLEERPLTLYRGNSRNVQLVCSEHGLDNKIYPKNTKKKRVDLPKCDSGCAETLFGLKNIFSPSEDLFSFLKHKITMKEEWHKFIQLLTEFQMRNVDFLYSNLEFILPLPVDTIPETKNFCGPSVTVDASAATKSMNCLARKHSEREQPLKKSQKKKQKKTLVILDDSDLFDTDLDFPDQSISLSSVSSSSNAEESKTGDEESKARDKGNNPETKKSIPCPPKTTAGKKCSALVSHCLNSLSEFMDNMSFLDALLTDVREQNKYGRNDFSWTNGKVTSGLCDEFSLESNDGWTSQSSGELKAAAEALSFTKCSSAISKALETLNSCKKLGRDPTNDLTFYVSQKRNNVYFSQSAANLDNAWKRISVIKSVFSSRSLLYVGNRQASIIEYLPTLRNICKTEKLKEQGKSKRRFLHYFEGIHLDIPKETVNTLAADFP
In short: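 ELG1-luciferase HEK293T reporter; 5-fluorouridine + compound/DMSO, 16 hr, 37 °C, 5% CO2; ONE-Glo 30 min RT; luminescence read, qHTS format.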

[19] = target: Flap endonuclease 1 (Homo sapiens) (UniProt P39748); test: qHTS Validation Assay for the Inhibitors of Human Flap endonuclease 1 (FEN1) (AID 488816)
In short: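 Enzyme reagent 10 nM; cpds pinned; 15 min RT preinc.; substrate 50 nM final; reads t=0 and 15 min; no-enzyme buffer wells as neg. control; normalized data, 4-parameter Hill fit.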

SMILES	Potency [1]	Potency [2]	Potency [3]	Potency [4]	outcome [5]	outcome [6]	outcome [7]	Potency [8]	Potency [9]	outcome [10]	Potency [11]	activation [12]	Potency [13]	viability change [13] [%]	outcome [14]	Potency [15]	Potency [16]	Potency [17]	Potency [18]	Potency [19]
CN1[C@@H](CC(=O)c2ccccc2)CCC[C@H]1C[C@H](O)c1ccccc1	inactive	inactive	inactive	inactive	inactive	inactive	inactive	inactive	inactive	inactive	inactive	0.5% (inactive)	inactive	-11	inactive	inactive				
c1ccc(-c2ccccn2)nc1	inactive	inactive	inactive	inactive		inactive	inactive	inactive	inactive		inactive		inactive	-0.658	inactive	inactive	inactive	inactive	inactive	
O=Nc1ccc2oc(=O)ccc2c1	inactive	inactive		39.8 µM (active)	inactive	inactive	inactive		inactive		inactive		inactive	1.8	inactive	inactive	39.8 µM (active)	inactive	inactive	inactive
CC(=O)N[C@H](C(=O)O)C(C)(C)SN=O	inactive	inactive	inactive	inactive	inactive	inactive	inactive	inactive	inactive		inactive		inactive	-5	inactive	inactive	inactive	inactive	inactive	
NC[C@@H]1O[C@H](C23CC4CC(CC(C4)C2)C3)Cc2c1ccc(O)c2O	3.7 µM (active)	inactive	inactive				inactive				inactive		inactive	3.16	inactive	inactive	20 µM (active) and inactive			
Cn1cc(C2=C(c3ccc(Cl)cc3Cl)C(=O)NC2=O)c2ccccc21	inactive	inactive	inactive	inactive			inactive		inactive		inactive		inactive	-10.9	inactive	inactive	inactive	14.1 µM (active)		
CC(C)Cc1ccc([C@H](C)C(=O)O)cc1	inactive	inactive	inactive	inactive			inactive	inactive	inactive		inactive	0.688% (inactive)	inactive	6.18	inactive		inactive	inactive	inactive	
CCCCCCCCCCCCCCCC(=O)NCC(COP(=O)([O-])OCC[N+](C)(C)C)OCC (configuration not stated)	inactive	inactive	inactive	inactive	inactive		inactive	inactive	10 µM (active)		18.3 µM (active)	0.812% (inactive)	inactive	10.8	inactive	inactive	inactive	12.6 µM (active)		
O=C1O/C(=C/Br)CCC1c1cccc2ccccc12 (configuration not stated)	inactive	inactive	2.67 µM (active)	inactive	inactive	inactive	inactive	inactive	inactive		inactive	-3.56% (inactive)			inactive	inactive	inactive	inactive	18.3 µM (active)	
Brc1c(Br)c(Br)c2n[nH]nc2c1Br	inactive	inactive	inactive		inactive	inactive	inactive	inactive	inactive			0.938% (inactive)			inactive	inactive		inactive		
C=C[C@@H]1CN2CC[C@@H]1C[C@H]2[C@H](O)c1ccnc2ccc(OC)cc12	0.0928 µM (active)	inactive		inactive	inactive			inactive	inactive		inactive		inactive	-4.66	inactive			inactive	inactive	
O=S(=O)(c1cccc2c(I)cccc12)N1CCCNCC1	inactive	inactive			inactive		inactive				inactive	2.06% (inactive)	inactive	12.3	inactive	inactive	inactive	14.1 µM (active)		inactive
CCCCC/C=C\CC(O)/C=C/c1cccc(CC(O)CCCCO)n1 (configuration not stated)	inactive	inactive		0.0075 µM (active)		inactive	inactive		inactive		inactive	-2.94% (inactive)	inactive	-0.641	inactive	inactive	inactive	inactive		
CC(COc1ccc(/C=C/c2ccccc2)cc1)[N+](C)(C)C (configuration not stated)	3.29 µM (active)	inactive	inactive	inactive	inactive	inactive	inactive	inactive	inactive		inactive				inactive	inactive	inactive	inactive	inactive	
NCCSSCCN	inactive		inactive	50.1 µM (active)	inactive	inactive	inactive	inactive	inactive		inactive		inactive	-6.08	inactive	inactive	79.4 µM (active) and inactive	inactive		inactive
CC(C)NC[C@H](O)COc1cccc2[nH]ccc12	inactive	inactive	inactive		inactive	inactive	inactive	inactive	inactive		inactive	1.12% (inactive)	inactive	-1.79	inactive	inactive		inactive		
C=C/C(C)=C/[C@@]1(C)SC(=O)C(C)=C1O	inactive					inactive	inactive					0.875% (inactive)				inactive	50.1 µM (active)			
CSc1ccccc1N1CCN(CCCCCC(=O)NC2CCCc3ccccc32)CC1 (configuration not stated)		inactive	inactive	50.1 µM (active)	inactive			inactive	2 µM (active)		inactive						inactive	inactive		inactive
CCOC(=O)C1=C(C)NC(C)=C(C(=O)OCC)C1c1c(F)c(F)c(F)c(F)c1F		inactive	inactive	inactive	inactive						inactive				inactive		inactive	inactive		inactive
O=C(Nc1ccccc1)c1cc([N+](=O)[O-])ccc1Cl		inactive	inactive	inactive	inactive	inactive	inactive		inactive		inactive	0.375% (inactive)	inactive	-4.87	inactive	inactive	inactive			inactive
CCN1/C(=C/C(C)=O)Sc2ccc(OC)cc21	inactive		inactive		inactive	inactive	inactive	inactive	inactive		inactive	-4.31% (inactive)	inactive	-5.53	inactive	inactive	inactive	inactive		
COc1cccc(C(=O)NCCN2CCN(c3ccc(Cl)cc3)CC2)c1		inactive	inactive	inactive	inactive	inactive	inactive	inactive	inactive		inactive	0.562% (inactive)	inactive	-10	inactive	inactive	inactive	inactive		inactive
Nc1nc(Nc2ccccc2)nc2c1ncn2[C@@H]1O[C@H](CO)[C@@H](O)[C@H]1O		inactive	inactive	inactive	inactive			inactive	inactive				inactive	-0.505	inactive		inactive	inactive	5.8 µM (active)	inactive
CC1CN(S(=O)(=O)c2cccc3cnccc23)CCN1 (configuration not stated)	inactive		inactive		inactive	inactive	inactive	inactive	inactive		inactive	1.06% (inactive)	inactive	1.98	inactive	inactive	inactive	inactive	20.6 µM (active)	
CCNC(=O)[C@H]1O[C@@H](n2cnc3c(N)nc(NCCc4ccc(CCC(=O)O)cc4)nc32)[C@H](O)[C@@H]1O		inactive	inactive	inactive	inactive			inactive	inactive		inactive		inactive	0.951	inactive		inactive	inactive	inactive	inactive
